Source: PubChem (several laboratories)
E coli Lon inh: inhibitors of E. coli Lon protease, primary screen, biochemical, fluorescence polarization | actives 0.42% (n = 360,000) | purified E. coli Lon protease | inhibition, % at 7.94 µM | P0A9M0; in the data active means inhibition above about 13%, passing the limit was not always enough;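 further: 0% = enzyme with probe and DMSO and 100% = no enzyme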
Bcl-xL primary: inhibitors of human Bcl-xL, primary screen, biochemical, fluorescence polarization, HTS | Bcl-2-like protein 1 (Homo sapiens), Q07817 | GST-Bcl-xL / FITC-Bim BH3 peptide fluorescence polarization | inhibition, % at 10.9 µM | actives 0.7% (n = 320,000) | AID 2129, 2009;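 active means inhibition above the mean of all tested compounds plus 3 SD, cutoff set per campaign, cut at about 30% in these data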;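 further: 0% = DMSO wells and 100% = unlabeled Bim-BH3 peptide competitor; inhibitors lower millipolarization by displacing the labeled peptide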
MEX-5 binding: MEX-5 zinc finger RNA-binding disruptors – biochemical, C. elegans, fluorescence polarization, MLPCN library, primary screen. Zinc finger protein mex-5 (Caenorhabditis elegans), Q9XUB2. MEX-5/FITC-TCR2 RNA binding; active compounds read low. activity score (negative = inhibition of binding), % at 10 µM. actives 0.38% (n = 300,000). AID 1832, 2009;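 active means inhibition past about -25% in most replicates, and total fluorescence under double the plate's negative control median, limit read from the data; inconclusive means replicates evenly split on the limit, or fluorescence at least double controls; inactive means too little inhibition in most replicates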;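 further: 0% = DMSO and -100% = 5 µM competing unlabeled TCR2 RNA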
MCL1-BIM inh: inhibitors of MCL1 binding to BIM-BH3, primary screen, biochemical, fluorescence polarization; AID 2057, 2009; actives 0.68% (n = 320,000); inhibition, % at 10.9 µM; Induced myeloid leukemia cell differentiation protein Mcl-1 (Homo sapiens), Q07820; GST-MCL1 / FITC-Bim-BH3 fluorescence polarization;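 active means inhibition above the mean inhibition of all tested compounds plus 3 SD, set per campaign, cut at about 40% in these data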;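 further: 0% = DMSO wells and 100% = unlabeled Bim-BH3 peptide control; higher means more loss of mP so more displacement of Bim peptide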
GLD-1 TGE inh: GLD-1/TGE RNA complex disruptors, primary screen, biochemical, fluorescence polarization; inhibition, % at 5.96 µM; purified GLD-1 + fluorescein TGE RNA; Female germline-specific tumor suppressor gld-1 (Caenorhabditis elegans), Q17339; AID 2280, 2010; actives 0.44% (n = 320,000);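 active means percent inhibition above a per-plate cutoff, the plate mean of test compounds plus 3 SD, cut at about 30% in these data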;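 further: 0% = DMSO wells with GLD-1 and probe and 100% = wells lacking GLD-1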
Target sequence (Q17339 whole entry, looked up): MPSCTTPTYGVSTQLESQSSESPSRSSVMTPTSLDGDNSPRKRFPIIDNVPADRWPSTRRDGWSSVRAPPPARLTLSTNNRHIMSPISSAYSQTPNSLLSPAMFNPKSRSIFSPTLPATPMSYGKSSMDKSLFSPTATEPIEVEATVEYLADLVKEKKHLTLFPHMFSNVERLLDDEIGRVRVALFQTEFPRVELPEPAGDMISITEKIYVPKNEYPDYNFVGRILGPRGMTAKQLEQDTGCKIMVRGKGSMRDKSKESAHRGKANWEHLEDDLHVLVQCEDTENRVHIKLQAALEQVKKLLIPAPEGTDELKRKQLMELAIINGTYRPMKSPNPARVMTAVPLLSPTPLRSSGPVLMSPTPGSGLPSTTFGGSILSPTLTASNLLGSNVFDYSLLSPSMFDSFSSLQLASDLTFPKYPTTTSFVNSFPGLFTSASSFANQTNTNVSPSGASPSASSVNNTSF
EBV gp42 inh: Epstein-Barr virus gp42 inhibitors, primary screen, biochemical, uHTS, fluorescence polarization; Glycoprotein 42 (Epstein-Barr virus (strain AG876)), Q1HVG2; actives 0.42% (n = 220,000); inhibition, % (tested at 21.74 µM); Fluorescence polarization binding assay, mP read-out; in the data active means inhibition above about 50%
Target sequence (Q1HVG2 whole entry, looked up): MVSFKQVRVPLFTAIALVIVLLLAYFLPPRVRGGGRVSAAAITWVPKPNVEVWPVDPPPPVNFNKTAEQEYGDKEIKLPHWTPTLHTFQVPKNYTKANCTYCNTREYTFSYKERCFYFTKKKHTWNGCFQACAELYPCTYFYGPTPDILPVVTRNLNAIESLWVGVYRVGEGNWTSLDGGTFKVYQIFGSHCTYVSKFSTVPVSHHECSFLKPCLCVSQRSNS
Bcl-xL conf: Bcl-xL inhibitors blocking Bim BH3 binding, confirmation, counter-screen for MCL1 inhibitor project, biochemical, fluorescence polarization; actives 54% (n = 1,700); AID 2166, 2009; inhibition, % at 10.9 µM; GST-Bcl-xL / FITC-Bim BH3 peptide FP binding; shares compounds with MCL1-BIM inh;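 active means inhibition above a cutoff equal to the mean inhibition of all tested compounds plus 3 SD, cut at about 30% in these data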;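 further: 0% = DMSO wells and 100% = unlabeled Bim BH3 control peptide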
MCL1 BIM confirm: inhibitors of MCL1 binding to BIM-BH3, confirmation, biochemical, fluorescence polarization, triplicate; shares compounds with MCL1-BIM inh; AID 2168, 2009; GST-MCL1 / FITC-Bim-BH3 fluorescence polarization; inhibition, % at 10.9 µM; actives 61% (n = 1,700);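 active means inhibition above the average of all tested compounds plus 3 SD, cut at about 40% in these data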;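 further: 0% = DMSO wells and 100% = unlabeled Bim-BH3 control peptide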
GLD1 RNA confirm: GLD-1/TGE RNA binding inhibitors, retest, confirmation, biochemical, fluorescence polarization, triplicate; shares compounds with GLD-1 TGE inh; GLD-1/FL-TGE RNA fluorescence polarization; inhibition, % at 5.96 µM; actives 10% (n = 550); AID 2459, 2010;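 active means average inhibition across triplicates above the hit cutoff set in the primary screen, cut at about 32% in these data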;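 further: 0% = GLD-1 with RNA probe and DMSO and 100% = wells lacking GLD-1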
eLon confirm: E. coli Lon protease inhibitor retest, confirmation, biochemical, fluorescence polarization; shares compounds with E coli Lon inh; purified E. coli Lon; inhibition, % at 7.94 µM; actives 31% (n = 1,400); in the data active means inhibition above about 16%;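 further: 0% = enzyme with probe and DMSO and 100% = no enzyme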
* = called active by the depositor. In the library only some 1.5% were active in any assay of this set; here they are far more common.

For C=C(C)c1cccc(C(C)(C)NC(=O)Nc2ccc(OC)nc2)c1 the results were E coli Lon inh 45.9*, Bcl-xL primary 82.1*, MEX-5 binding -2.9, MCL1-BIM inh 91.0*, GLD-1 TGE inh 82.5*, Bcl-xL conf 56.6*, MCL1 BIM confirm 72.9* and eLon confirm 18.2*.
c1ccc(Nc2ccccc2Nc2ccccn2)nc1 was read as E coli Lon inh 33.1*, Bcl-xL primary 98.2*, MEX-5 binding -0.2, MCL1-BIM inh 98.2*, GLD-1 TGE inh 141.3*, EBV gp42 inh -1.8, Bcl-xL conf 18.3, MCL1 BIM confirm 29.4 and eLon confirm 2.3.
`COCCNC(=O)NC(=O)CN1CCCc2ccccc21` gave E coli Lon inh 48.0*, Bcl-xL primary 51.1*, MEX-5 binding -3.1, MCL1-BIM inh 73.5*, GLD-1 TGE inh -5.2, EBV gp42 inh 5.1, Bcl-xL conf 6.9, MCL1 BIM confirm 12.2 and eLon confirm 6.5.
Screening O=C(OCc1cn([C@H]2C[C@H](c3ccc(Cl)cc3)N(C(=O)c3cccs3)C[C@@H]2O)nn1)c1ccccc1 returned E coli Lon inh 3.7.
CC(C)(C)OC(=O)NC(Cc1ccccc1)C(=O)N1CCC(C(=O)NCC(=O)Nc2ccc(F)cc2)CC1 (centres undefined) was read as E coli Lon inh 21.7*, Bcl-xL primary 105.2*, MEX-5 binding -56.5*, MCL1-BIM inh 122.0*, GLD-1 TGE inh 57.1*, Bcl-xL conf 111.3*, MCL1 BIM confirm 141.4* and eLon confirm 43.2*.
`Cc1ccc2cc(CCl)c(Cl)nc2c1` gave E coli Lon inh 7.1, Bcl-xL primary 3.5, MEX-5 binding -0.4, MCL1-BIM inh -3.6, GLD-1 TGE inh 0.5 and EBV gp42 inh 12.2.
Screening Cn1c(SCC(=O)N/N=C/C=C\c2ccco2)nc2ccccc21 returned E coli Lon inh -3.3, Bcl-xL primary 11.9, MEX-5 binding 2.4, MCL1-BIM inh 28.9, GLD-1 TGE inh 2.8 and EBV gp42 inh -1.3.
`CCNC(=O)C1(C)CCN(C(=O)c2ccc(OC(F)F)cc2)C1` (centres undefined) gave E coli Lon inh 14.4.
C/C(CC(=O)NC12CC3CC(CC(C3)C1)C2)=N\NC(=O)c1ccc(F)cc1 was read as E coli Lon inh 11.9, Bcl-xL primary 6.7, MEX-5 binding -2.6, MCL1-BIM inh 8.6 and GLD-1 TGE inh 7.0.
Screening Cn1c(=O)c(NCCO)c2c3c(cccc31)C(=O)c1ccccc1-2 returned E coli Lon inh active, Bcl-xL primary 114.3*, MCL1-BIM inh 123.5*, GLD-1 TGE inh 80.9*, EBV gp42 inh -98.3, Bcl-xL conf 124.9*, MCL1 BIM confirm 128.5* and eLon confirm active.
For Cc1cc(OCC(=O)OCC(=O)NC2CCCCC2C)ccc1Cl (centres undefined) the results were E coli Lon inh -8.2, Bcl-xL primary -2.1, MCL1-BIM inh -7.2 and GLD-1 TGE inh 4.2.
Screening CCn1c(SCC(=O)N/N=C/C=C\c2ccco2)nc2ccccc21 returned E coli Lon inh -2.8, Bcl-xL primary 15.4, MEX-5 binding 0.9, MCL1-BIM inh 48.1*, GLD-1 TGE inh -1.6, EBV gp42 inh -2.8, Bcl-xL conf 17.3 and MCL1 BIM confirm 34.3.
For NS(=O)(=O)c1ccc(NC(=O)C(Sc2ccccc2)c2ccccc2)cc1 (centres undefined) the results were E coli Lon inh -5.0, Bcl-xL primary -0.9, MEX-5 binding -0.7, MCL1-BIM inh -11.9, GLD-1 TGE inh 5.9 and EBV gp42 inh -8.7.
Screening CCC(=O)NCCn1c(C)cc2ccccc21 returned E coli Lon inh 5.4, Bcl-xL primary 19.3, MEX-5 binding -0.8, MCL1-BIM inh 17.8, GLD-1 TGE inh 25.4 and EBV gp42 inh -1.0.
For Cc1ccc(C(=O)N/N=C/c2ccc(-c3ccc(Br)cc3[N+](=O)[O-])o2)o1 the results were E coli Lon inh -8.0, Bcl-xL primary 50.6*, MEX-5 binding 1.2, MCL1-BIM inh 62.4*, GLD-1 TGE inh 35.5*, Bcl-xL conf 12.3, MCL1 BIM confirm -11.2 and GLD1 RNA confirm 34.7*.
N#C/C(=C\c1ccccc1)C(=O)Nc1ccccn1 was read as E coli Lon inh 9.4, Bcl-xL primary -1.0, MEX-5 binding 2.8, MCL1-BIM inh -2.6 and GLD-1 TGE inh 4.3.
`Cc1ccc(S(=O)(=O)N(C)Cc2ccc(C(=O)N/N=C3\CCCC(=O)C3)cc2)cc1` gave E coli Lon inh 13.6, Bcl-xL primary 2.2, MEX-5 binding -3.8, MCL1-BIM inh 3.4, GLD-1 TGE inh 49.1*, EBV gp42 inh -18.9 and GLD1 RNA confirm 2.8.
Cc1cccc(N2C(=O)c3cccc4c(N)ccc(c34)C2=O)c1 was read as E coli Lon inh active, Bcl-xL primary active, MEX-5 binding inconclusive, MCL1-BIM inh active, GLD-1 TGE inh active, Bcl-xL conf 197.9*, MCL1 BIM confirm active and eLon confirm active.
`O=[N+]([O-])c1ccccc1S(=O)(=O)N1CCN(C2CCN(Cc3ccccc3)CC2)CC1` gave E coli Lon inh 3.9, Bcl-xL primary 1.1, MEX-5 binding -0.9, MCL1-BIM inh 12.6 and GLD-1 TGE inh 1.5.
